# Screens (PubChem)
# D2 ag-1 – HTS Assay for Allosteric Agonists of the Human D2 Dopamine Receptor: Primary Screen for Agonists | D(2) dopamine receptor (Homo sapiens), P14416 | HEK293 T-REx D2 cells, calcium flux agonist mode | activation, % at 2 µM | hit rate 0.53% among 340,000 | AID 485358, 2010;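 active = activation over 3 SD above normal in the single-dose calcium agonist read, cut at about 30% in these data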
# Target sequence (P14416 whole entry, looked up): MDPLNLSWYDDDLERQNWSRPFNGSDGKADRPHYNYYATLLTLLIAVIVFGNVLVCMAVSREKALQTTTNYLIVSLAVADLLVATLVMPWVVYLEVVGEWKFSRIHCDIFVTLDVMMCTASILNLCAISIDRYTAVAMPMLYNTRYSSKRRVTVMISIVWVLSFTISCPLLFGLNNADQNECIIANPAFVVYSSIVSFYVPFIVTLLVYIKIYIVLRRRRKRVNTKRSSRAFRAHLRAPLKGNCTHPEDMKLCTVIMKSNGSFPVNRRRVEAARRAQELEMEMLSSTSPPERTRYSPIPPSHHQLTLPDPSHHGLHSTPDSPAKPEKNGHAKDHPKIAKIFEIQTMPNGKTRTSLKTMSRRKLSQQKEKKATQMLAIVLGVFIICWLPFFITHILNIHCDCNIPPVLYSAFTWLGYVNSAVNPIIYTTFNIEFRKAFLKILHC
#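 HEK293 Trex D2 cells, tetracycline-induced, o/n 30 C 5% CO2; no-wash Ca dye, RT 30–90 min; 10-cycle baseline, 23 nl cpd added, kinetic Ca read 180 s; agonist hits = positive Ca response.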
# D2 ag-2 – Beta-Arrestin HTS for Positive Allosteric Modulators of the Human D2 Dopamine Receptor: Agonists; hit rate 0.084% among 360,000; activation, % (test concentration not listed); AID 624465, 2012; DiscoveRx PathHunter D2 beta-arrestin, luminescence, 90 min; 100% = 57 uM dopamine signal; in the data active = activation above about 40%
#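 DiscoveRx PathHunter D2 beta-arrestin cells (2,100/well) attached overnight, then compound-stimulated 90 min at 37 C in HBSS/10 mM HEPES/0.1% Tween-20 buffer; beta-galactosidase complementation read by luminescence after 1 h at ambient temperature. Dopamine 57 uM final (EC100) as control.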
# D2 PAM-1 – Beta-Arrestin HTS for Positive Allosteric Modulators of the Human D2 Dopamine Receptor: Potentiators. D(2) dopamine receptor (Homo sapiens), P14416. DiscoveRx D2 beta-arrestin cells, luminescence, 90 min; 100% = 57 uM dopamine signal. potentiation, % (test concentration not listed). hit rate 0.23% among 360,000. AID 624464, 2012; in the data active = potentiation above about 50%
#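 PathHunter beta-arrestin assay in DiscoveRx D2 cells. Compounds were added with an EC20 of dopamine (50 nM final) for 90 min at 37 deg C. Luminescence was read 1 h after detection reagent, with 57 uM dopamine as the EC100 control.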
# D2 PAM-2 – HTS Assay for Positive Allosteric Modulators of the Human D2 Dopamine Receptor: Primary Screen for Potentiators. HEK293 T-REx D2, calcium flux, EC20 dopamine potentiation. potentiation, % at 10 µM. hit rate 0.34% among 340,000. AID 485347, 2010;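 active = potentiation over 3 SD above the plate norm, cut at about 30% in these data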
#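 Cells plated with tetracycline inducer and held overnight at 30 C; calcium dye loaded 30–90 min at room temperature; baseline taken, compound added and read 180 s; EC20 dopamine then added and read 180 s.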
# D2 antagonist – HTS Assay for Allosteric Antagonists of the Human D2 Dopamine Receptor: Primary Screen for Antagonists; hit rate 2% among 340,000; AID 485344, 2010; HEK293 TREx D2 cells, calcium flux, dopamine EC80; inhibition, % at 10 µM; D(2) dopamine receptor (Homo sapiens), P14416; in the data active = inhibition above about 30%; inactive = below that, where a call was filed
#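 Measurement of antagonist activity uses fluorescent calcium dye in inducible HEK293 T-REx D2 cells: 10 s baseline, compound addition with 180 s read, EC80 dopamine addition with a further 180 s read.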
# A number is an active result; 0 = inactive; - = no result shown. An excerpt weighted towards active compounds, which were near 2.4% of everything screened.
SMILES,D2 ag-1,D2 ag-2,D2 PAM-1,D2 PAM-2,D2 antagonist
CCCOc1cccc(C(=O)NCCNC(=O)c2ccco2)c1,0,0,0,0,57
O=C(Cc1noc2ccccc12)NNC(=S)Nc1ccc(Cl)cc1,0,0,0,0,48
Nc1nc2c(s1)CCc1c-2cnn1-c1ccccc1,0,40.5,0,0,0
COCc1nnc(NC(=O)c2ccc(S(=O)(=O)N3CCCCCC3)cc2)o1,0,0,0,31.9,0
COc1ccccc1N1CCN(CCc2n[nH]c(=S)n2-c2ccccc2)CC1,0,0,0,0,51.6
C=CCn1c(-c2c(C)nc3cc(C)ccn23)n[nH]c1=S,0,0,0,0,36
Cc1cc(C)c(OCC(=O)N(Cc2ccccc2)C2CCS(=O)(=O)C2)c(C)c1 (centres undefined),0,0,0,44.4,0
Cc1c(CC(=O)N[C@@H](C)C(=O)O)c(=O)oc2cc3c(cc12)CCC(C)(C)O3,0,0,0,0,36
Fc1cccc(-c2cc3nc4c(c(N5CCC6(CC5)OCCO6)n3n2)CCCC4)c1,0,0,0,32,0
Clc1ccc(SCCOCCN2CCCCC2)cc1,0,0,0,0,0
COc1ccc(OC)c(CNS(=O)(=O)c2cc(-c3onc(C)c3C)ccc2C)c1,0,-,-,0,-
COc1cc(NC(=O)CSc2nc(C)c(C)c(C)n2)cc(OC)c1,0,0,0,0,48.3
Cc1ccccc1NC(=S)N1CCCC(c2nc3ccccc3[nH]2)C1 (centres undefined),0,0,0,0,32.0
Cc1ccc(C)c(NC(=O)CSc2nnc(NC(=O)Nc3ccccc3)s2)c1,0,-,-,0,-
COCC(=O)Nc1cccc(C(F)(F)F)c1,0,0,0,32.7,0
O=C(O)c1ccc(N/N=C/C2=C(N3CCOCC3)C(=C\c3ccccc3)/CC2)cc1,0,0,50.8,0,0
CC1Cc2ccccc2N1C(=O)CN1CCN(Cc2ccccc2)CC1 (centres undefined),0,0,0,0,41.0
CCCN(CCC)CCCNC(=O)C(NS(=O)(=O)c1ccc2c(c1)CCC(=O)N2)c1ccccc1 (centres undefined),0,0,0,0,45
CCOC(=O)N1CCN(C(=O)c2c(O)c3cccc4c3n(c2=O)CC4)CC1,0,0,0,37,0
Cc1cc(C)c(-c2n[nH]c3c2C(c2ccccc2F)N(Cc2ccco2)C3=O)c(O)c1 (centres undefined),0,-,-,0,-
O=C(NC1CCN(Cc2ccccc2)CC1)c1ccccc1Cl,0,0,0,0,0
O=C1c2ccccc2-c2onc3ccc(NCCCn4ccnc4)c1c23,49,0,67,0,0
Cc1cccc(Cn2c(C(C)(C)C)cc3cccnc32)c1,0,0,0,0,45
COc1cc2oc(=O)c(CC(=O)NCCc3ccccc3)c(C)c2cc1Cl,0,-,-,0,-
CC(C)Oc1ccc(C(=O)Nc2nc3ccccc3[nH]2)cc1,0,0,0,105.2,0
O=C(Nc1cccc(Cl)c1)c1ccc2c(c1)CCN2S(=O)(=O)c1ccccc1,-,-,-,0,-
CC(=NO)c1ccc2c(c1)C(=NO)c1ccccc1-2,-,0,83.5,-,-
CCc1ccc(CNc2ncc(-c3cccc(OC)c3)n2C)cc1,0,-,-,0,-
CCCNC(=S)N1CCC(C(=O)c2ccc(F)cc2)CC1,0,0,0,35,0
